According to ChEMBL document CHEMBL1961873, “Compounds: GSK PKIS; Assays: Nanosyn kinase panel” (2012):

Experiments:
[1] = biological target: T1, Tyrosine-protein kinase receptor TYRO3 (Homo sapiens) (UniProt Q06418); settings: at 1 µM
T1 sequence (whole entry): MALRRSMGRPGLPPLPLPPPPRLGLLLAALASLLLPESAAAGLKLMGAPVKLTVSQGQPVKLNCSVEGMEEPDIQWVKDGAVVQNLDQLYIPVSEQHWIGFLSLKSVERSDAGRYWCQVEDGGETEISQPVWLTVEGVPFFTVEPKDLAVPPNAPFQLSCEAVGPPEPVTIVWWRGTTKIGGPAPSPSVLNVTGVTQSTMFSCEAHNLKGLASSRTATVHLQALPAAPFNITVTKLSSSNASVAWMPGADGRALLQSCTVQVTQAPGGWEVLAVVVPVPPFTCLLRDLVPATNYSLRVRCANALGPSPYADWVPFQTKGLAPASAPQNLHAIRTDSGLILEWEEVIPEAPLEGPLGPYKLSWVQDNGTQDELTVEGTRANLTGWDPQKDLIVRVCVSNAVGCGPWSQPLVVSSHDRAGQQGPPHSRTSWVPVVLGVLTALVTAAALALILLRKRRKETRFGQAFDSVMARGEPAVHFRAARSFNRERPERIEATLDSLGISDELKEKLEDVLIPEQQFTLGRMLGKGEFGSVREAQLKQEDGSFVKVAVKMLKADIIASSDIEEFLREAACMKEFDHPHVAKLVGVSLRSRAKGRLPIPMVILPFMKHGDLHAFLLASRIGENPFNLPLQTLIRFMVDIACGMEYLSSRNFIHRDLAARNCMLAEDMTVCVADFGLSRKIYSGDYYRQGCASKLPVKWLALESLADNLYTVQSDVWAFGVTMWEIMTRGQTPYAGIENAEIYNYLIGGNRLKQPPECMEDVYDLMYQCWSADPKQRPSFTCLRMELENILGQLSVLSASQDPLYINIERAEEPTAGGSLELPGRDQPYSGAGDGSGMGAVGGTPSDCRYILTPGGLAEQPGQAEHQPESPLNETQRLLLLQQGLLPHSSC

[2] = biological target: Tyrosine-protein kinase Yes (Homo sapiens) (UniProt P07947); settings: at 0.1 µM
[3] = biological target: Tyrosine-protein kinase Yes (Homo sapiens) (UniProt P07947); settings: at 1 µM
[4] = biological target: T2, Tyrosine-protein kinase ZAP-70 (Homo sapiens) (UniProt P43403); settings: at 0.1 µM
T2 sequence (whole entry): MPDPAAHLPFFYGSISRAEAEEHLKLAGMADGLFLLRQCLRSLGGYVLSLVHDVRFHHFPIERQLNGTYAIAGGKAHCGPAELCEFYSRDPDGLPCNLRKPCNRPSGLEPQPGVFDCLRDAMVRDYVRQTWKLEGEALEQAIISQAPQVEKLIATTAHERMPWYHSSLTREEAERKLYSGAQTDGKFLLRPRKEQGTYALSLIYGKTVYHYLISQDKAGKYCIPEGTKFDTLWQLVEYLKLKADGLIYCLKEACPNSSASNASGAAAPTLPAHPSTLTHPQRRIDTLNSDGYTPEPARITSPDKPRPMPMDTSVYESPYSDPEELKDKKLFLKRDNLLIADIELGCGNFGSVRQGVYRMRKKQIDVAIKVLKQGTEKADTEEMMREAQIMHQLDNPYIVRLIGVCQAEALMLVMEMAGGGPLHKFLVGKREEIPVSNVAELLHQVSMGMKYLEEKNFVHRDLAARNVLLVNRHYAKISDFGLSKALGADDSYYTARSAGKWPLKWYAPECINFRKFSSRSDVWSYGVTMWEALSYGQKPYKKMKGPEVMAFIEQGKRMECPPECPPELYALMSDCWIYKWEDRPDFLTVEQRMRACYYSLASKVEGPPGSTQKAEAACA

[5] = biological target: T2, Tyrosine-protein kinase ZAP-70 (Homo sapiens); settings: at 1 µM
[6] = biological target: Serine/threonine-protein kinase B-raf (Homo sapiens) (UniProt P15056); settings: at 0.1 µM
[7] = biological target: Serine/threonine-protein kinase B-raf (Homo sapiens) (UniProt P15056); settings: at 1 µM
[8] = test system: Serine/threonine-protein kinase B-raf (Homo sapiens), P15056 [V600E]; settings: at 0.1 µM
[9] = test system: Serine/threonine-protein kinase B-raf (Homo sapiens), P15056 [V600E]; settings: at 1 µM
[10] = biological target: RAF proto-oncogene serine/threonine-protein kinase (Homo sapiens) (UniProt P04049); settings: at 0.1 µM
[11] = biological target: RAF proto-oncogene serine/threonine-protein kinase (Homo sapiens) (UniProt P04049); settings: at 1 µM
[12] = biological target: T3, Interleukin-1 receptor-associated kinase 4 (Homo sapiens) (UniProt Q9NWZ3); settings: at 0.1 µM
T3 sequence (whole entry): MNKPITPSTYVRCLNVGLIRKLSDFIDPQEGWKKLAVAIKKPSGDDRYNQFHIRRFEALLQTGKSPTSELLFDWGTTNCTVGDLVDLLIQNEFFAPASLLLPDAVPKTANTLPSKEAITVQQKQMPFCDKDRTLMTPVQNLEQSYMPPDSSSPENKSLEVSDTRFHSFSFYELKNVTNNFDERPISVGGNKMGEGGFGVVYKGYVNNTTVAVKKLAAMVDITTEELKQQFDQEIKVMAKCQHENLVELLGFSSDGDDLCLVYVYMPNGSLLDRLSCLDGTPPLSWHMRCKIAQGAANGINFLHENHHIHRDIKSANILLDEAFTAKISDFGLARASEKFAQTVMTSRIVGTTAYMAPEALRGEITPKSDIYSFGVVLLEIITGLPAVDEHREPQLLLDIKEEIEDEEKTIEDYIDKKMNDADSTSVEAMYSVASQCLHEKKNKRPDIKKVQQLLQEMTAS

[13] = biological target: T3, Interleukin-1 receptor-associated kinase 4 (Homo sapiens); settings: at 1 µM
[14] = biological target: Leucine-rich repeat serine/threonine-protein kinase 2 (Homo sapiens) (UniProt Q5S007); settings: at 0.1 µM
[15] = biological target: Leucine-rich repeat serine/threonine-protein kinase 2 (Homo sapiens) (UniProt Q5S007); settings: at 1 µM
[16] = test system: Leucine-rich repeat serine/threonine-protein kinase 2 (Homo sapiens), Q5S007 [G2019S]; settings: at 0.1 µM
[17] = test system: Leucine-rich repeat serine/threonine-protein kinase 2 (Homo sapiens), Q5S007 [G2019S]; settings: at 1 µM

Sequence of Serine/threonine-protein kinase B-raf (Homo sapiens), P15056 [V600E] (P15056 whole entry V600E): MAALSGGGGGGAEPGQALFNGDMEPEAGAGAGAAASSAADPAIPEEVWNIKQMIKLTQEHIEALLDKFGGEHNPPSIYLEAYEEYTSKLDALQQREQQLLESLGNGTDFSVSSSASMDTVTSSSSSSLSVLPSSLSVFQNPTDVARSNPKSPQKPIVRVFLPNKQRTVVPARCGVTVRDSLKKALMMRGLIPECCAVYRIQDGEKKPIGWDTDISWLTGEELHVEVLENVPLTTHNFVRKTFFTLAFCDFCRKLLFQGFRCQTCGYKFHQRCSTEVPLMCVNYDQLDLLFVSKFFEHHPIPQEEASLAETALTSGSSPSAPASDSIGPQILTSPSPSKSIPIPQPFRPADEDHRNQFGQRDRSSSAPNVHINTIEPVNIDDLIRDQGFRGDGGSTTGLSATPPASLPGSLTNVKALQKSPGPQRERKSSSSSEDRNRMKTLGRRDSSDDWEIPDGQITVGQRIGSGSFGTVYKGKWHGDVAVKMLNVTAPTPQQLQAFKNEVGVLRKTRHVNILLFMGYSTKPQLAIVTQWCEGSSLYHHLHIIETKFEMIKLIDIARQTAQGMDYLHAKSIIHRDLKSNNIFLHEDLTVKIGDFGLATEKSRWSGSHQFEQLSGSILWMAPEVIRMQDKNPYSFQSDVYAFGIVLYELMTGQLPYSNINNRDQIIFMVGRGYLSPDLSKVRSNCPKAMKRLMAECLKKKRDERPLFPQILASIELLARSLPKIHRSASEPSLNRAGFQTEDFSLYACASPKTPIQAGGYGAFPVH
Sequence of Leucine-rich repeat serine/threonine-protein kinase 2 (Homo sapiens), Q5S007 [G2019S] (Q5S007 whole entry G2019S): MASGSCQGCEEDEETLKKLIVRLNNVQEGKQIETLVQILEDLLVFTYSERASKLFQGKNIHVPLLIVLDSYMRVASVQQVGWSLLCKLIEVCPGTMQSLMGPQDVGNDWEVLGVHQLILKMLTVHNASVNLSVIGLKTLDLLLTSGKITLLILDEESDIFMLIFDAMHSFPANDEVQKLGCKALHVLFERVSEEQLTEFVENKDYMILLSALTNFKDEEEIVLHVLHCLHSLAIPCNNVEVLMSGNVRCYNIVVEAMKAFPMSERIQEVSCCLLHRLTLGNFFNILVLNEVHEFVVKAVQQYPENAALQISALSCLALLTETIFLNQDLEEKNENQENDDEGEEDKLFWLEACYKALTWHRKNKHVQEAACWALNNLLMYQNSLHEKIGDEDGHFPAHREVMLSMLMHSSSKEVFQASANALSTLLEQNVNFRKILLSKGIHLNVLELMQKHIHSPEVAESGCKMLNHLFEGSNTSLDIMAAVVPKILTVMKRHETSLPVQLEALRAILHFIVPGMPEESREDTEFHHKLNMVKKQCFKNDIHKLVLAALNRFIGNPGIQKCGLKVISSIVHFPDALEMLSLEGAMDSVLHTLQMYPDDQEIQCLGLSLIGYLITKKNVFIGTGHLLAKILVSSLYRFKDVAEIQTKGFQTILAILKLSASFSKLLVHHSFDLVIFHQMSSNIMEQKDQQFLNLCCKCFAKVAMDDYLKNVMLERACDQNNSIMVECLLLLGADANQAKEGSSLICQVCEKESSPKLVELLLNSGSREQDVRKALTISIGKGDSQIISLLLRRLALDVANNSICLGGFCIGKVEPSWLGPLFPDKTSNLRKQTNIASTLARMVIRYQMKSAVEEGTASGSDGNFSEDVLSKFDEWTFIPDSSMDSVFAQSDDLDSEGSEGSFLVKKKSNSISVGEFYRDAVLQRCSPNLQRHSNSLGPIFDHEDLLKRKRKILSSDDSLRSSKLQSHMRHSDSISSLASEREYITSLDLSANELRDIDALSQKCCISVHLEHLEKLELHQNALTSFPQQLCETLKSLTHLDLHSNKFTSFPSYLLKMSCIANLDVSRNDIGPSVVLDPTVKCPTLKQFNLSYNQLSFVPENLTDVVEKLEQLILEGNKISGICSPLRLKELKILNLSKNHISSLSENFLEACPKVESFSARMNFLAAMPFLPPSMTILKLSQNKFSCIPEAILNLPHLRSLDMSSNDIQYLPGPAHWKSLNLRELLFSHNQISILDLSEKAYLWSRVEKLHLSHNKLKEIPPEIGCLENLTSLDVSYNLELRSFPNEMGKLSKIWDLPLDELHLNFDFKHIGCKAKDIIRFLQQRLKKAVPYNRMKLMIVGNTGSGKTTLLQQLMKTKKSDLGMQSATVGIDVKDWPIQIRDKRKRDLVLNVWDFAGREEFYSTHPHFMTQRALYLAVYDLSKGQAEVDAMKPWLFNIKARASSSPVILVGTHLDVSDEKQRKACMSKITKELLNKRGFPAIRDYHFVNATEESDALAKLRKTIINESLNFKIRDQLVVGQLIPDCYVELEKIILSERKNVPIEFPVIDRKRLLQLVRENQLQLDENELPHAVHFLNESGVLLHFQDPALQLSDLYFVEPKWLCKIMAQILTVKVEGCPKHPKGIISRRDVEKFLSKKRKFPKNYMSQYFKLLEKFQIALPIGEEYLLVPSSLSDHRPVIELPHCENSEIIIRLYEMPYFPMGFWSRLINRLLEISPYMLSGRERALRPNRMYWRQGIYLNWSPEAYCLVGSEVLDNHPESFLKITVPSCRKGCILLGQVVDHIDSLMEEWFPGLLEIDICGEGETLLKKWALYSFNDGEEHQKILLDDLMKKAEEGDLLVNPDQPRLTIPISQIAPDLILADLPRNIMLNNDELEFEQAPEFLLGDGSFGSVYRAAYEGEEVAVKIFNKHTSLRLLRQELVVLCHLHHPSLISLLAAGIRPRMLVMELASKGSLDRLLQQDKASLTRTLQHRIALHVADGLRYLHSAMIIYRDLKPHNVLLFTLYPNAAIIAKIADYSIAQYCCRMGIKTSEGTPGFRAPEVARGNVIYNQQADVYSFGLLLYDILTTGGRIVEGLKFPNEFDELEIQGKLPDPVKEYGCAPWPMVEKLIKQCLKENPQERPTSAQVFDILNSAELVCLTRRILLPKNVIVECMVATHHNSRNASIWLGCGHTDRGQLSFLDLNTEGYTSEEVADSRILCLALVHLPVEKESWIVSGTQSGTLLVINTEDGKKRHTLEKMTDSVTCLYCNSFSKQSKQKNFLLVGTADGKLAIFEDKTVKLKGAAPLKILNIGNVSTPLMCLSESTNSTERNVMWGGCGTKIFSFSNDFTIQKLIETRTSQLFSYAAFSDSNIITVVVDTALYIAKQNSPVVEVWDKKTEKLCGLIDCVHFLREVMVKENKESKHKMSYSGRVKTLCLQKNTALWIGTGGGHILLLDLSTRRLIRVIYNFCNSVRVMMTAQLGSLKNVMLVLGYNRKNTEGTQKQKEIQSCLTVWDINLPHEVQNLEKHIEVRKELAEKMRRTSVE
Sequence of Tyrosine-protein kinase Yes (Homo sapiens) (P07947 2-543 limits assumed): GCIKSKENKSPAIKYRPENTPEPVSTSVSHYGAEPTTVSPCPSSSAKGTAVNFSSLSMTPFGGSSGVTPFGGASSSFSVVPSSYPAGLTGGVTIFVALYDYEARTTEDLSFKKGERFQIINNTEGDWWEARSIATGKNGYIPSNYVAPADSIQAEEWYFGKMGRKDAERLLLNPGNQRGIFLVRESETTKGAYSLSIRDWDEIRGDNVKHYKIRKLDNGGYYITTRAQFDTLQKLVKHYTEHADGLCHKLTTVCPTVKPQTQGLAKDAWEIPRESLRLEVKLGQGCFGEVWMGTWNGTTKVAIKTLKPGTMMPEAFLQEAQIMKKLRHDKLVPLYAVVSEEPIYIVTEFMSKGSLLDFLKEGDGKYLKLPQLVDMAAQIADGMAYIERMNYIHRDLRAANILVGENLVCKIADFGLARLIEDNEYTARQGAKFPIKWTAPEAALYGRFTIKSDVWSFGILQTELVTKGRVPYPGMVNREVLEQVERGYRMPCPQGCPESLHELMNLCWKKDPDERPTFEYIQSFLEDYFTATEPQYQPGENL
Sequence of Serine/threonine-protein kinase B-raf (Homo sapiens) (P15056 whole entry): as the sequence (P15056 whole entry V600E) above, with E600V counted along it
Sequence of Leucine-rich repeat serine/threonine-protein kinase 2 (Homo sapiens) (Q5S007 whole entry): as the sequence (Q5S007 whole entry G2019S) above, with S2019G counted along it
Sequence of RAF proto-oncogene serine/threonine-protein kinase (Homo sapiens) (P04049 whole entry): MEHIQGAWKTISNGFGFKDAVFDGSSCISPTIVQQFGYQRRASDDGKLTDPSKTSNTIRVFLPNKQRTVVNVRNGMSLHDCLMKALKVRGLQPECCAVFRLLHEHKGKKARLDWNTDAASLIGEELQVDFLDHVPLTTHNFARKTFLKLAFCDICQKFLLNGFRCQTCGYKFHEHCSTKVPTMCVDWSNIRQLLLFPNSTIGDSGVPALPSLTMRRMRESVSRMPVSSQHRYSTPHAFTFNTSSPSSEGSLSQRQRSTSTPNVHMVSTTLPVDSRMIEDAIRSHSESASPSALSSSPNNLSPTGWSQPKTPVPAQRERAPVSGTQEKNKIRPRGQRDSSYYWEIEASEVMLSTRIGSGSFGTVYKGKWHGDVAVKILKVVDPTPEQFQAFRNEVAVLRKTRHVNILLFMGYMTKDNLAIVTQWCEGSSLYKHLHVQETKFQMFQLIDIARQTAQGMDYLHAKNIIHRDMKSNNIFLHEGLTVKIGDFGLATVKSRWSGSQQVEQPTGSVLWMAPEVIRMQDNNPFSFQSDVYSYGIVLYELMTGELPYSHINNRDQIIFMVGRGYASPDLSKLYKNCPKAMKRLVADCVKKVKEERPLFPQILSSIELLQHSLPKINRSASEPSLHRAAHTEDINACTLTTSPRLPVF

Structure (SMILES) | inhibition [1] [%] | inhibition [2] [%] | inhibition [3] [%] | inhibition [4] [%] | inhibition [5] [%] | inhibition [6] [%] | inhibition [7] [%] | inhibition [8] [%] | inhibition [9] [%] | inhibition [10] [%] | inhibition [11] [%] | inhibition [12] [%] | inhibition [13] [%] | inhibition [14] [%] | inhibition [15] [%] | inhibition [16] [%] | inhibition [17] [%]
CS(=O)(=O)CCNCc1cc(-c2cc3c(Nc4ccc(OCc5cccc(F)c5)c(Cl)c4)ncnc3s2)cs1 | 4.28 | 3.05 | 6.33 | 2.63 | 1.06 | 6.76 | 9.8 | 4.4 | 5.09 | 2.35 | -3.41 | 2.58 | 3.31 | 0.31 | 4.51 | 1.2 | 5.39
Cc1ccc(C(=O)NC2CCC2)cc1-c1ccc(C(=O)NCC2CC2)cc1 | 1.69 | 1.57 | 0.45 | 3.05 | 3.75 | 3.33 | 2.03 | 3.91 | 3.62 | -1.45 | -1.36 | 3.77 | 1.51 | 2.63 | 2.18 | 2.78 | 5.64
COc1cc(Nc2ncc3c(C)nc(-c4cccc(Oc5ccccc5)c4)n3n2)cc(OC)c1OC | 5.32 | -0.14 | 7.34 | 1.87 | -1.81 | 3.08 | 12.2 | 2.54 | 11.4 | 2.2 | -0.45 | -1.6 | 0.83 | 11.7 | 18.3 | 13.8 | 47.3
O=C1Nc2ccccc2/C1=C/Nc1ccc(-n2cncn2)cc1 | 10.2 | 3.29 | 15.7 | 4.53 | 7.33 | 6.1 | 6.87 | 7.05 | 6.86 | 15.1 | 5.44 | 2.2 | 2.52 | 4.2 | 9.2 | 6.6 | 23.9
COc1ccc2cc(-c3c(-c4ccncc4)nc(-c4ccc([S+](C)[O-])cc4C)n3C)ccc2c1 (stereo not given) | 2.2 | 3.84 | 21.3 | -0.83 | -0.09 | 0.29 | -0.78 | -0.1 | -0.41 | -0.64 | 2.82 | -4.88 | -0.25 | -0.88 | 0.64 | 0.88 | 4.04
Fc1ccc(-c2c(-c3ccncc3)nc3n2CCS3)cc1 | 1.69 | 2.78 | 5.33 | 0.51 | -2.36 | 4.16 | 4.3 | 3.07 | 4.28 | 2.08 | -2.98 | 1.96 | 1.7 | -3.32 | -2.49 | -1.05 | 0.48
c1ccc(Oc2ccc(Nc3ncc(-c4ccccc4)o3)cc2)cc1 | 1.97 | 0.58 | -0.25 | 1.43 | 0.91 | 1.29 | 1.47 | 2.23 | 1.97 | 0.01 | 1.5 | 1.75 | 0.97 | 1.55 | 3.95 | 4.15 | 6.81
COc1ccc(-c2ccc3c(NC(=O)C4CC4)n[nH]c3n2)cc1 | 21.7 | 2.13 | 8.75 | 0.8 | -3.24 | 3.14 | 2 | 3.73 | 1.97 | -1.88 |  | 2.75 | 0.45 | 1.6 | 5.11 | 2.17 | 3.39
